Assay [1] is described as follows: E. coli DRC41 culture turbidity changes, primary screen, E. coli filamentation inducer project, strain DRC41, OD650, 48 h (AID 1152).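 Further: E. coli MC1000 strain DRC41 lacking acrAB efflux pump and sulA.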 As to conditions: E. coli DRC41 (acrAB sulA), higher = more signal, called active from +8 up or from −8 down.
Assay [2] in a line: small-molecule binders of probe aLefty1, primary screen, biochemical, small-molecule microarray, 635/667 nm fluorescence (AID 1153).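 Further: score merges spot fluorescence with signal-to-noise ratio from the scanned slide images.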 As to conditions: higher = more signal.
Assay [3] is described as follows: PSAC antagonists in infected red cells, primary screen, cell-based, P. falciparum Indochina, OD700, 1 h (AID 1154). As to conditions: P. falciparum Indochina infected RBC osmotic lysis, higher = more signal, called active from +8 up or from −8 down.
Assay [4] can be described thus: PSAC antagonists in infected red cells, primary screen, cell-based, P. falciparum Indochina, OD700, 2 h (AID 1155).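 Further: lysis reports solute entry through the parasite surface anion channel PSAC; channel blockers reduce lysis of infected cells.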 As to conditions: P. falciparum Indochina infected erythrocytes, osmotic lysis OD700; higher = more signal, called active from +8 up or from −8 down.
Assay [5] can be described thus: osmotic lysis modulators in infected erythrocytes, primary screen, PSAC antagonist project, cell-based, P. falciparum Indochina, OD700, 3 h (AID 1156). As to conditions: higher = more signal, called active from +8 up or from −8 down.
Assay [6] in a line: PSAC antagonists in infected red cells, primary screen, cell-based, P. falciparum Indochina, OD700, 18 h (AID 1157). As to conditions: P. falciparum Indochina infected erythrocytes, osmotic lysis OD700, 18 h; higher = more signal, called active from +8 up or from −8 down.
Assay [7] can be described thus: modulators of S6 phosphorylation in cells, primary screen, cell-based, A549, cytoblot, luminescence, serum-stimulated (AID 1158).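 Further: serum-stimulated A549 lung adenocarcinoma cells; signal is phosphorylated S6 detected by cytoblot immunostaining with HRP secondary.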 As to conditions: A549 phospho-S6 cytoblot, 5 h, higher = more signal.
Assay [8] concerns the target NADPH oxidase 2 (Homo sapiens) (UniProt P04839). The assay can be described thus: NOX2-dependent H2O2 signal modulators, primary screen, NOX inhibitor project, cell-based, HEK293-NOX2, PMA-stimulated, Amplex Red fluorescence (AID 1159). Further: test concentration not given here. As to conditions: 45 min, higher = more signal, called active from +8 up or from −8 down.
Assay [9] deals with NADPH oxidase 4 (Homo sapiens) (UniProt Q9NPH5). Put plainly: NOX4-dependent H2O2 signal modulators, primary screen, NOX inhibitor project, cell-based, HEK293-NOX4, tetracycline-induced, Amplex Red fluorescence (AID 1160). As to conditions: 45 min, higher = more signal, called active from +8 up or from −8 down.
The target of assay [10] is NADPH oxidase 5 (Homo sapiens) (UniProt Q96PH1). Put plainly: NOX5-dependent H2O2 signal modulators, primary screen, NOX inhibitor project, cell-based, HEK293-NOX5, Amplex Red fluorescence (AID 1161). As to conditions: HEK293-NOX5, ionomycin, 45 min, higher = more signal.
Assay [11] can be described thus: A549 cell viability effects, profiling panel, calcein-AM fluorescence, 48 h, basal (AID 1162). Further: test concentration not given here. As to conditions: higher = more signal.
The nature of assay [12]: adipocyte viability effects, profiling panel, cell-based, 3T3-L1 adipocytes, calcein-AM fluorescence, 48 h, basal (AID 1163). Further: test concentration not given here. As to conditions: 3T3-L1 adipocytes viability, higher = more signal.
Assay [13] can be described thus: HepG2 cell viability effects, profiling panel, calcein-AM fluorescence, 48 h, basal (AID 1164). Further: test concentration not given here. As to conditions: higher = more signal.
The nature of assay [14]: MM1S cell viability effects, profiling panel, calcein-AM fluorescence, 48 h, basal (AID 1165).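 Further: viability of MM1S multiple myeloma cells under basal unstimulated conditions; test concentration not given here.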 As to conditions: higher = more signal.
The nature of assay [15]: basal RPMI8226 viability, no added stimulus, profiling panel, cell-based, calcein-AM fluorescence, 48 h, PK04 Diversity Set (AID 1166).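 Further: cells grown under basal conditions without added stimulus; test concentration not given here.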 As to conditions: RPMI8226 myeloma viability, higher = more signal.
Assay [16] can be described thus: basal HepG2 mitochondrial membrane potential changes, profiling panel, cell-based, JC-1 fluorescence, 24 h, 100 nL compound (AID 1167). Further: test concentration not given here. As to conditions: higher = more signal.
Assay [17] in a line: basal 3T3-L1 adipocyte mitochondrial potential changes, profiling panel, cell-based, JC-1 fluorescence, 3T3-L1 adipocytes, 24 h, 100 nL compound (AID 1168). Further: test concentration not given here. As to conditions: JC-1 mitochondrial fluorescence, higher = more signal, called active from +8 up or from −8 down.
Assay [18] can be described thus: basal RPMI8226 mitochondrial membrane potential changes, profiling panel, cell-based, JC-1 fluorescence, 24 h, 100 nL compound (AID 1169). Further: test concentration not given here. As to conditions: RPMI8226 myeloma, JC-1 mitochondrial potential fluorescence, higher = more signal.
A short description of assay [19]: basal MM1S mitochondrial membrane potential changes, profiling panel, cell-based, JC-1 fluorescence, 24 h, 100 nL compound (AID 1170). Further: test concentration not given here. As to conditions: higher = more signal.
Assay [20] is described as follows: A549 lung cancer cell viability effects, profiling panel, resazurin fluorescence, 24 h, PK04 Diversity Set (AID 1171). Further: test concentration not given here. As to conditions: higher = more signal, called active from +8 up or from −8 down.

Activity calls are given as the source filed them.

NADPH oxidase 2 (Homo sapiens), sequence (P04839 whole entry, looked up): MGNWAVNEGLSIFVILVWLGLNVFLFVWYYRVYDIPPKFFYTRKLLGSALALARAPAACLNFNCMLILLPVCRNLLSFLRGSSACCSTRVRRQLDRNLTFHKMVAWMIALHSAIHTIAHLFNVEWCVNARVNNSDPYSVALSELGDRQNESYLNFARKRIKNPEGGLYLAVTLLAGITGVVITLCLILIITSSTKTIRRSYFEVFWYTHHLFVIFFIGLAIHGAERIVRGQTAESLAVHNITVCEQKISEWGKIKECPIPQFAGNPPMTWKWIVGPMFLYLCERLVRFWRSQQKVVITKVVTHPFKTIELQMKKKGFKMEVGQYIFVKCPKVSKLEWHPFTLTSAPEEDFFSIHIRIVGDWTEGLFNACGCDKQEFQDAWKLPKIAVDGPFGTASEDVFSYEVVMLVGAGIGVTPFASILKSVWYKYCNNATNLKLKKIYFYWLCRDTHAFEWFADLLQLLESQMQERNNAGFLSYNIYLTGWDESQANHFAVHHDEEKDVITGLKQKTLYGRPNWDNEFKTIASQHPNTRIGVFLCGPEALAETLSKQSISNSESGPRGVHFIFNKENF
NADPH oxidase 5 (Homo sapiens), sequence (Q96PH1 whole entry, looked up): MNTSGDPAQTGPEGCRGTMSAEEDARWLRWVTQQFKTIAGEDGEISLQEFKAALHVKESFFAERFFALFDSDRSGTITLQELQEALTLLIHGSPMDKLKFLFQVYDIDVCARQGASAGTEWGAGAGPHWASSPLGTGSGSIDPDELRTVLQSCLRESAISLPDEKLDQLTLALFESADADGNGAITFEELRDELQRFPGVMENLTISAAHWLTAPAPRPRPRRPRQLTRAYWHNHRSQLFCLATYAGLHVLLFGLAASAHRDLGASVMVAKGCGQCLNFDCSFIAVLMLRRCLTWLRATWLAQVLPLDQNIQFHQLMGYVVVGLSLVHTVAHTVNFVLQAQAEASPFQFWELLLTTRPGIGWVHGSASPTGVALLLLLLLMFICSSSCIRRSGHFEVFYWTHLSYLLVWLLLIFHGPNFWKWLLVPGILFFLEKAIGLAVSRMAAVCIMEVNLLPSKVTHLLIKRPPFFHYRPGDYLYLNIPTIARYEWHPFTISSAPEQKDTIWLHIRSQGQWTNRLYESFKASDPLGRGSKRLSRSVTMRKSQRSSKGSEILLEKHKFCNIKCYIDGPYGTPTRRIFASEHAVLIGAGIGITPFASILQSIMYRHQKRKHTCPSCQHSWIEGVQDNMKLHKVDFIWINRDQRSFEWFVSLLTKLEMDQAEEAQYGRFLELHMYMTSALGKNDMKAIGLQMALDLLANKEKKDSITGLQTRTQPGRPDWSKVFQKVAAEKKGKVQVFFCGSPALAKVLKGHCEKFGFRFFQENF
NADPH oxidase 4 (Homo sapiens), sequence (Q9NPH5 whole entry, looked up): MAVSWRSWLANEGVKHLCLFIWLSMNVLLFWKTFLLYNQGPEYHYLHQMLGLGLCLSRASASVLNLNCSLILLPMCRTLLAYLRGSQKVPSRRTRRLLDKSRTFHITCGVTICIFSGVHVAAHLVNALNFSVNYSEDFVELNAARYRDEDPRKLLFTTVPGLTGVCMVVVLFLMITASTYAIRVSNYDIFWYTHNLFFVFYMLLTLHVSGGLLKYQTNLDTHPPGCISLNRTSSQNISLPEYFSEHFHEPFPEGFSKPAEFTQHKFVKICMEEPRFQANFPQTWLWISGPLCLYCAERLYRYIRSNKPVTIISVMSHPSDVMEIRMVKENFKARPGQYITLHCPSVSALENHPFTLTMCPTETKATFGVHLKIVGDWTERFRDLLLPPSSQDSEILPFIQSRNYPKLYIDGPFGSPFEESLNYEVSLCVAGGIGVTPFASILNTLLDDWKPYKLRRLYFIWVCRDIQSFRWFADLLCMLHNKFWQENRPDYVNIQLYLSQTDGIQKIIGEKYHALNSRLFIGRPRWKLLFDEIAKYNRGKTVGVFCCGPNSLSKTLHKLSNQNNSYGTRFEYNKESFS

`NC(=O)NCC#Cc1ccc2c(c1)[C@]1(C(=O)N2)[C@H](c2ccc(O)cc2)N2[C@H](c3ccccc3)[C@H](c3ccccc3)OC(=O)[C@H]2[C@@H]1C(=O)N1CCN(c2ncccn2)CC1`: the z-score is 0.642 (inactive) in assay [1]; 1.36 (inactive) in assay [3]; 0.747 (inactive) in [4]; 0.458 (inactive) in assay [5]; 0.565 (inactive) in assay [6]; -0.0168 in assay [7]. For the same compound, the z-score in [8] is 1.06 (inactive); in assay [9], 0.478 (inactive); in [10] it was 1.68; in assay [11] it was 0.719; in [12] it was 0.464; in [13], -1.08. For the same compound, the z-score in assay [14] was 0.252; in [15], 0.719; in assay [16], -1.83; in assay [17] it was -0.197 (inactive); in assay [18], 0.591; in [19], 1.06. Also, the z-score in assay [20] is 0.956 (inactive). Besides, the composite z-score in assay [2] came out at 0.266.
In the case of `COc1ccc([Si](C)(C)[C@@H]2[C@@H](CC(=O)N3Cc4ccccc4C[C@H]3CO)O[C@]3(C(=O)N(Cc4cccc(N5C(=O)COc6ccccc65)c4)c4ccccc43)[C@H]2C)cc1`, the z-score in assay [1] was 2.59 (inactive); in assay [3] it was 4.94 (inactive); in assay [4], 1.18 (inactive); in assay [5] it was -0.0434 (inactive); in assay [6], 0.208 (inactive); in assay [7], 4.59. Also, the z-score in assay [8] is -0.387 (inactive); in [9], 0.518 (inactive); in assay [10], 0.827; in [11], 0.196; in assay [12], 1.34; in assay [13], 0.553. In addition, the z-score in assay [14] is -0.296; in assay [15], -1.47; in [16], 0.411; in assay [17], 1.52 (inactive); in [18], -1.17; in assay [19], -0.974. In addition, in assay [20], the z-score was -0.751 (inactive). Besides, in [2], the composite z-score is -0.286.
As for `C=C[C@H](OC)[C@@H](OC(=O)Nc1ccc(SC)cc1)c1ccc(OCCO)cc1`, the z-score in assay [1] was -0.356 (inactive); in [3] it was 26 (active); in assay [4], 15.7 (active); in assay [5], 2.51 (inactive); in assay [6], 1.82 (inactive); in assay [7] it was 0.306. For the same compound, the z-score is 0.228 (inactive) in assay [8]; 0.103 (inactive) in assay [9]; 0.99 in assay [10]; -0.13 in [11]; 0.559 in assay [12]; 0.0758 in assay [13]. For the same compound, the z-score is -0.164 in [14]; 0.609 in assay [15]; -2.55 in assay [16]; 0.734 (inactive) in assay [17]; -0.0748 in assay [18]; -0.887 in [19]. Besides, the z-score in [20] was -0.139 (inactive). Also, the composite z-score in assay [2] is -0.101.
As for `CCCCN1CC=CC23O[C@@H]4C=CCCOC(=O)C4[C@H]2C(=O)N(CCCO)[C@@H]3C1=O` (stereo not given in full), the z-score in [1] is 0.62 (inactive); in assay [3], 0.158 (inactive); in assay [4], -1.01 (inactive); in [5], 0.224 (inactive); in assay [6], -1.34 (inactive); in assay [7], 0.243. For the same compound, the z-score was -0.168 (inactive) in [8]; -1.73 (inactive) in [9]; -1.34 in [10]; 0.146 in assay [11]; 1.53 in [12]; -0.365 in assay [13]. Besides, the z-score was 0.438 in assay [14]; -0.913 in [15]; -0.798 in [16]; -0.562 (inactive) in assay [17]; -0.781 in assay [18]; -0.148 in assay [19]. For the same compound, in assay [20], the z-score is -0.834 (inactive). The composite z-score in [2] is -0.321.
As to `COCCOC(=O)N1C(=O)[C@@]2(c3cc(C#CCC(C(=O)OC)C(=O)OC)ccc31)[C@H](c1ccc(OCCO)cc1)N1[C@H](c3ccccc3)[C@H](c3ccccc3)OC(=O)[C@H]1[C@@H]2C(=O)NC[C@H](O)c1ccccc1`, the z-score in assay [1] was 0.588 (inactive); in assay [3] it was 3.79 (inactive); in assay [4], 1.54 (inactive); in [5], 1.69 (inactive); in assay [6] it was 1.17 (inactive); in assay [7] it was 0.22. In addition, the z-score was 1.53 (inactive) in assay [8]; 1.26 (inactive) in assay [9]; 1.17 in [10]; 0.185 in assay [11]; 0.102 in [12]; 1.56 in [13]. Besides, the z-score in [14] is 0.446; in assay [15], -2.01; in [16], 0.177; in [17], 1.39 (inactive); in assay [18], -0.749; in assay [19] it was -1.61. Moreover, the z-score in [20] was 0.0076 (inactive). The compound further registered a composite z-score in [2] of -0.0533.
For `C=CCOC(=O)[C@H]1[C@@H]2C(=O)O[C@@H](c3ccccc3)[C@@H](c3ccccc3)N2[C@@H](c2ccc(OCCOC(=O)[C@H]3C[C@H]4C(=O)N[C@@H](CCCC[N+](C)(C)C)C(=O)N4[C@H]3c3ccc(O)cc3)cc2)[C@]12C(=O)Nc1ccccc12`, the z-score in assay [1] was 0.0787 (inactive); in [3], -2.12 (inactive); in assay [4], -1.12 (inactive); in assay [5], 0.857 (inactive); in [6], -1.95 (inactive); in assay [7], -0.327. Besides, the z-score in [8] is 2.39 (inactive); in [9], 0.928 (inactive); in assay [10], 0.96; in [11], 1.6; in [12], 0.6; in [13] it was 0.549. Besides, the z-score in assay [14] is 0.419; in assay [15] it was 0.337; in [16], -1.12; in [17], 1.31 (inactive); in assay [18] it was -0.456; in [19] it was -0.0465. Besides, the z-score in [20] is 0.896 (inactive). The composite z-score in assay [2] is 0.206.
With `O=c1cccc(-c2ccc3ccccc3c2)o1`, the z-score in [1] is 0.62 (inactive); in assay [3], 25.4 (active); in assay [4] it was 10 (active); in [5], -1.71 (inactive); in assay [6], 1.1 (inactive); in [7], -0.38. The z-score in [8] was -0.415 (inactive); in assay [9] it was -4.41 (inactive); in [10] it was -1.19; in assay [11], -0.996; in assay [12], -0.696; in assay [13], -0.644. The z-score in assay [14] was -0.332; in assay [15] it was -0.406; in assay [16], -1.31; in [17] it was 0.529 (inactive); in [18] it was 0.463; in [19] it was -0.288. Also, the z-score in assay [20] is -0.223 (inactive). Besides, the composite z-score in [2] was -0.0035.
For the compound `C=CC[C@@]1(C(=O)NCCN2CCOCC2)N=C(c2ccc(OCCCO)cc2)O[C@@H]1c1ccccc1CN=[N+]=[N-]`, the z-score in assay [1] was -0.121 (inactive); in assay [3] it was 24.4 (active); in assay [4], 13.4 (active); in assay [5], 2.29 (inactive); in assay [6], 0.203 (inactive); in assay [7], 1.15. The z-score is -0.842 (inactive) in assay [8]; 0.908 (inactive) in assay [9]; -0.701 in assay [10]; -0.0982 in assay [11]; 1.56 in assay [12]; 0.88 in assay [13]. Moreover, the z-score in [14] is -2.94; in assay [15], -1.03; in assay [16] it was 1.86; in assay [17], -0.224 (inactive); in assay [18], -0.129; in assay [19], -0.029. Besides, in assay [20], the z-score was -0.468 (inactive). The same compound yielded a composite z-score in assay [2] of 0.0193.
With `C=C(CCCC)/C(=C/C[C@@H](OC(=O)c1ccncc1)c1ccc(CO)o1)c1cc(C(=O)OC)ccc1OC`, the z-score in assay [1] was 0.722 (inactive); in assay [3], 8.99 (active); in [4], 1.07 (inactive); in assay [5], 2.84 (inactive); in assay [6], 0.454 (inactive); in assay [7] it was 0.739. The z-score in assay [8] was -0.268 (inactive); in assay [9], -1.08 (inactive); in assay [10], -1.52; in [11], 1.25; in [12] it was -0.1; in assay [13], 0.743. The z-score was -2.63 in assay [14]; -2.58 in assay [15]; 0.0818 in [16]; -0.239 (inactive) in assay [17]; -0.812 in [18]; -2.01 in assay [19]. Moreover, the z-score in assay [20] was -0.269 (inactive). Moreover, the composite z-score in [2] worked out at 0.0263.

Source of the values: PubChem BioAssay.
